# Compound activity deposited in PubChem by National Center for Advancing Translational Sciences (NCATS).
# SMN2 splice enh: SMN2 splice variant enhancement; 210,000 compounds, 2.8% hits; Potency, µM (doses to about 46.1 µM), without a hit: at the highest dose activity change, positive = activation, most hits filed as activators; HEK293 SMN2-luciferase splicing reporter, luminescence, 30-36 h; AID 1458; also: % of control where 0% means no effect; nearly all actives have a fitted effect of over 55% in size
#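 HEK293 cells carry an SMN2 minigene-luciferase reporter in which exon 7 inclusion puts luciferase in frame. Cells were seeded at 2000 cells/well, attached for 10-12 hours, then exposed to compounds for 30-36 hours at 37C before ONE-Glo luminescence.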
# p53 reactivator: restores transcriptional activity of mutant p53; H1299 p53-A138V BP100-luciferase reporter, luminescence, 24 h; Potency, µM (series often up to 92.2 µM), for the others: at the highest dose activity change, positive = activation, most hits filed as activators; 320,000 compounds, 0.063% hits; also: % of control where 0% means no effect; nearly all actives have a fitted effect of over 45% in size
#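 p53-null H1299 cells stably carrying temperature-sensitive p53-A138V and a BP100-luciferase reporter were pinned with compounds (4-point, 1:5 series) and held 24 hrs at 37 deg C. Luminescence was read 10 min after detection reagent.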
# NPC1 promoter act: activators of NPC1 promoter | Huh7 NPC1 promoter luciferase reporter, 24 h | Potency, µM (highest dose often 9.22 µM), for inactives: top-dose activation, hits mostly activators | 320,000 compounds, 2.4% hits; also: % of control where 0% means no effect; nearly all actives have a fitted effect of over 60% in size
#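 Luminescence from an NPC1 promoter-driven luciferase reporter in stably transfected Huh7 cells was measured after 24 h compound treatment at 37 °C, followed by 10 min ambient incubation with luciferase detection reagent.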
# FLuc modulator: firefly luciferase modulation, counter-screen for miR-21 project | Potency, µM (doses to about 57.5 µM), inactives show at the top dose activity change, negative = inhibition, hits mostly inhibitors | 360,000 compounds, 6.9% hits | purified FLuc, Km substrates, luminescence inhibition;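 also: plate controls were vehicle for no effect and reference inhibitor for full effect; nearly all actives have a fitted effect of over 55% in size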
# Target sequence (P08659 whole entry, looked up): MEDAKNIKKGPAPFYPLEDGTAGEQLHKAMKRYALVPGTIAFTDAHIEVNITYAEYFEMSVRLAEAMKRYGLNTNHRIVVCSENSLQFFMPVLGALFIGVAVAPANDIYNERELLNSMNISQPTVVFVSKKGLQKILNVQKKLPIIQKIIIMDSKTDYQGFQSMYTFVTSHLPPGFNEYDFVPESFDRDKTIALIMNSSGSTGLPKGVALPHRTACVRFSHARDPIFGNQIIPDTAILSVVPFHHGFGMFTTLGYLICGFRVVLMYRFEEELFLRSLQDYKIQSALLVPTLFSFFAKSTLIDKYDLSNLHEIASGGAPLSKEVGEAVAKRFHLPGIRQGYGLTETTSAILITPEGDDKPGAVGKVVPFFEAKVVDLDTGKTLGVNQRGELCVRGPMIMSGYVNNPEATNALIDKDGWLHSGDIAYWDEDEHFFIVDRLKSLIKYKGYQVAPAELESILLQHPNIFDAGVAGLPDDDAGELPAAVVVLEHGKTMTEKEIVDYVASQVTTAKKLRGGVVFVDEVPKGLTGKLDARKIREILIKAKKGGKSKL
#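 Purified P. pyralis luciferase (10nM final) with 10uM D-luciferin and 10uM ATP (Km levels) in 50mM Tris acetate pH 7.5, 10mM Mg acetate, 0.01% Tween-20, 0.05% BSA; qHTS 6-point titration, ~60 µM downward; luminescence read.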
# ELG1 genotoxic: induces genotoxicity in HEK293T cells with luciferase-tagged ELG1; HEK293T ELG1-luciferase reporter, luminescence, 16 h; Potency, µM (top dose mostly 46 µM), inactives show at the top dose activity change, positive = activation, hits mostly activators; 330,000 compounds, 1.3% hits; AID 504466; also: % of control where 0% means no effect; nearly all actives have a fitted effect of over 60% in size
#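 HEK293T cells expressing luciferase-tagged ELG1 were exposed to compound or DMSO vehicle for 16 hr at 37 °C and 5% CO2. Luciferase activity was then measured with ONE-Glo after 30 min at room temperature.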
# Rab9 promoter act: activators of Rab9 promoter | AID 485297 | 320,000 compounds, 2.8% hits | Potency, µM (doses to about 9.22 µM), for the others: at the highest dose activation, negative = inhibition, actives largely listed as activators | Huh7 Rab9 promoter-luciferase reporter, luminescence, 24 h; also: % of control where 0% means no effect; nearly all actives have a fitted effect of over 60% in size
#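 Steps: seed 1500 Huh7 Rab9-luc cells per well, rest 2 h at 37 °C; add compound in DMSO; incubate 24 h; add luciferase reagent, 10 min ambient; read luminescence.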
# The depositor's hits bear a star; ? = inconclusive; . = no result given; [ ] = another dose, or the depositor's remark. This is a sample that favours compounds with a hit; in the whole collection about 7.4% have one here. Calls follow the shape of the dose curve; as a rule, active = well fitted curve in the direction sought with a large enough effect; inconclusive = small, poorly fitted or top-dose-only effect, or another doubt; inactive = no such curve, though single readings can be large; an effect the other way counts as inactive or inconclusive. Potency is read from the fitted curve at half-maximal effect.
SMILES,SMN2 splice enh,p53 reactivator,NPC1 promoter act,FLuc modulator,ELG1 genotoxic,Rab9 promoter act
COc1ccc(/C=N/Nc2nc3ccccc3[nH]2)c(OC)c1OC,.,?,?,1.51µM*,?,?
CN(C)C[C@H]1CCC[C@@H](CN(C)C)C1=O,-12.3%[9.22 µM],.,.,.,.,.
Cc1ccc(NC(=O)Cn2cc3c(n2)CCCC3)cc1Cl,-12.8%,.,.,-1.5%,.,.
O=C(N/N=C/c1cccc2cccnc12)c1ccccc1O,.,?,-0.9%,7.57µM*,20.6µM*,-8.8%
CC1(C)Cc2c(sc(NC(=O)c3ccccc3)c2C(=O)O)CO1,?,-0.7%,?,6.75µM*,-1.5%,?
CCOc1ccc(C(=O)COC(=O)c2cc(=O)[nH]c3ccccc23)cc1,.,26.6%,-1.1%,1.35µM*,1.1%,1.9%
Nc1c(C(=O)Nc2ccc3c(c2)OCCO3)nnn1Cc1ccc(Cl)cc1,.,?,2.24µM*,?,?,0.891µM*
C/C(=N\Nc1ccc(F)cc1F)c1cccs1,-3.3%,5.5%,5.8%,19µM*,?,22.6%
O=C1NCCN/C1=C\C(=O)c1ccc(F)cc1,.,4.7%,28.8%,?,18.4%,?
COc1ccc(OC)c(C(=O)COC(=O)c2ccccc2O)c1,5.4%,?,24.1%,12µM*,15.1%,-0.6%
Cc1cc(=O)[nH]c(N=N/C(=N/Nc2ccc(O)cc2)c2ccccc2)n1,-54.8%,?,4.2%,10.7µM*,?,0.0%
CCOc1ccc(CCNC(=O)C2CCCN(S(=O)(=O)N(C)c3ccc(F)cc3)C2)cc1 (centres undefined),.,.,.,-8.9%,.,.
CCN1CCC(O)([C@H](C(=O)O)c2ccccc2)CC1,-5.8%[9.22 µM],.,.,.,.,.
COc1ccc2nc(N(Cc3cccnc3)C(=O)COc3ccccc3)sc2c1,.,.,.,-10.8%,.,.
O=C(COC(=O)c1cnccn1)c1ccc2c(c1)CCCC2,5.9%,2.3%,8.9%,4.78µM*,-3.9%,9.0%
Cc1ccc(Nc2nc3nonc3[nH]c2=O)cc1Cl,-73.6%,21.0%,9.2%,21.3µM*,-16.0%,2.2%
Cc1oc2c(C)c3oc(=O)c(CCC(=O)NCCCn4ccnc4)c(C)c3cc2c1C,.,.,-5.5%,-2.8%,2.8%,-7.3%
COc1ccc(CCNc2ncnc3c2cnn3-c2ccc(F)cc2)cc1,.,.,.,-15.5%,.,.
O=C(Nc1cccc(S(=O)(=O)N2CCOCC2)c1)c1cc2ccccc2o1,.,0.4%,0.7%,16.9µM*,-8.2%,1.1%
Cc1ccc2ncc(C(=O)NCCc3ccc(S(N)(=O)=O)cc3)c(=O)n2c1,1.5%,.,.,-1.6%,.,.
CC(=O)Nc1ccc(-c2nnc(SCC(=O)Nc3ccc4c(c3)oc3ccccc34)n2C)cc1,-4.1%,10.5%,?,1.2µM*,0.9%,?
O=C(NCc1ccccc1)c1ccco1,9.3%,12.0%,-1.1%,3.1%,-1.8%,-4.1%
CCCOC(=O)c1ccc(NC(=O)/C=C/c2cccs2)cc1,-25.4%,?,-1.1%,23.9µM*,5.0%,1.7%
O=C(NCCCn1cccn1)c1cc(COc2ccc(F)cc2Cl)on1,.,0.4%,16.3%,16.9µM*,-3.5%,16.7%
O=c1[nH]c(-c2ccccc2)nnc1-c1ccccc1,.,15.3%,?,16.9µM*,?,?
SMILES,SMN2 splice enh,p53 reactivator,NPC1 promoter act,FLuc modulator,ELG1 genotoxic,Rab9 promoter act
CCc1ccc(-n2c(CCC(=O)O)ccc2-c2cccs2)cc1,2.4%,.,.,13.5µM*,.,.
Cc1c(C(=O)N/N=C/c2ccc(Cl)cc2)[nH]c2ccc(Cl)cc12,?,-3.5%,-17.6%,-13.3%,2.6%,-19.4%
CC(NC(=O)CCCN1C(=O)CCn2nc(-c3cn(C)c4ccccc34)cc21)c1ccccc1 (centres undefined),.,.,.,-2.5%,.,.
COc1ccc(C2CN=NC23CCCc2ccccc2C3=O)cc1 (centres undefined),-26.3%,8.4%,-1.0%,-17.7%,-3.7%,-0.9%
N#C/C(=C\c1ccc(-c2ccc(C(=O)O)cc2)o1)C(=O)NCC1CCCO1 (centres undefined),?,17.2%,?,?,6.1%,24.5%
CCn1c(SCC(=O)NCCCN2CCCC2=O)nnc1-c1cccc(C)c1,.,-3.3%,-1.8%,10.2%,2.7%,-0.2%
COc1cccc(NC(=O)CN(C)S(=O)(=O)c2cccs2)c1,9.0%,.,.,?,.,.
Cc1nn(-c2ccccc2)c(C)c1/C=N/NC(=O)CSc1nnc(SCc2ccccc2Cl)s1,?,18.0%,?,6.75µM*,1.4%,25.9%
Brc1c(-c2ccc3c(c2)OCO3)nc2ncccn12,.,6.4%,16.2%,23.9µM*,?,?
CC(C)(C)Nc1ncnc2sc(-c3ccccc3)cc12,.,13.7%,-1.4%,?,-4.2%,-0.7%
COC(=O)c1sccc1-c1ccc(C(=O)Nc2cccc(Cl)c2)o1,?,6.0%,?,9.53µM*,14.3%,3.55µM*
O=C(Nc1ccc(OC(F)F)c(Cl)c1)c1cccc(OC(F)F)c1,-1.5%,18.6%,12.4%,19µM*,-7.7%,19.9%
O=C(Nc1ccc2c(c1)CCC2)c1cccs1,.,10.6%,2µM*,6.75µM*,?,1.58µM*
O=C(Nc1nnc(-c2ccc3c(c2)CCCC3)o1)c1ccccc1Cl,16.2%,?,2.2%,23.9µM*,-0.9%,6.6%
COc1ccc(-c2nc3cnc(N4CCNCC4)nc3n(C3CC3)c2=O)cc1,7.0%,.,.,.,.,.
Cc1cccc(-c2cc(NC(=O)c3ccccc3C)n(-c3ccccc3)n2)c1,.,.,.,10.7µM*,.,.
Cc1ccccc1N/N=C/c1c(C)nc2ccccn12,.,-3.1%,2.9%,12µM*,-4.3%,7.6%
COc1cccc(N2CC(NC(=O)c3cc4ccccc4o3)CC2=O)c1 (centres undefined),.,.,.,-7.0%,.,.
Cc1nn(-c2ccccc2)c(Cl)c1C(=O)Nc1ccc(N2CCOCC2)cc1,-6.1%,-1.4%,0.7%,-14.3%,-7.2%,-0.2%
CC(C)COc1ccc(C(=O)Nc2scc(-c3ccc(Br)cc3)c2C(=O)OC(C)C)cc1,0.5%,.,.,0.6%,.,.
